The nature of test [1]: ATG_GLI_CIS: Attagene CIS-FACTORIAL HepG2 Assay for human Zinc Finger Protein GLI1 (AID 2282945). The note with it: HepG2, Attagene cis-factorial reporter mRNA, GLI element; actives raise or lower the signal. A digest of the protocol: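 HepG2 cells transiently transfected with cis-promoter multiplexed reporter units report endogenous transcription factor activity. After 24 h chemical exposure, reporter mRNA was quantified by RT-PCR, 6-FAM labelling, HpaI digestion and capillary electrophoresis, with bidirectional fitting against DMSO.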

Test [2] deals with Bile acid receptor (Homo sapiens) (UniProt Q96RI1). Briefly: ATG_IR1_CIS: Attagene CIS-FACTORIAL HepG2 Assay for human Nuclear Receptor Subfamily 1 Group H Member 4 (NR1H4), IR1 submotif (AID 2282946). The following applies: IR1 reporter transcription, actives raise or lower the signal. A digest of the protocol: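 Transient MRTU transfection, HepG2; 24 h dosing; RNA → RT-PCR → 6-FAM primer extension → HpaI digest → capillary electrophoresis fluorescence. Gain/loss of signal fitted relative to DMSO.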

A short description of test [3]: ATG_GRE_CIS: Attagene CIS-FACTORIAL HepG2 Assay for human Glucocorticoid Response Elements (GRE) (AID 2282947). The following applies: HepG2 GRE cis-reporter, Attagene multiplex mRNA; actives raise or lower the signal. A digest of the protocol: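 Following 24 h chemical exposure of transiently transfected HepG2 cells, total RNA was reverse-transcribed and reporter cDNA amplified, fluorescently labelled and sized by capillary electrophoresis. Signal gain or loss was fitted relative to DMSO vehicle.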

Test [4] in a line: ATG_ISRE_CIS: Attagene CIS-FACTORIAL HepG2 Assay for human Interferon Regulatory Factor 1 (IRF1) binding to an Interferon-Stimulated Response Element (ISRE) (AID 2282948). The following applies: HepG2 ISRE cis-reporter (Attagene), mRNA transcription readout; actives raise or lower the signal. The method, boiled down:
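Transiently transfected HepG2 cells carrying cis-element reporter units, dosed 24 hours. Reporter mRNA quantified by RT-PCR, fluorescent primer extension, HpaI digestion and capillary electrophoresis. Bidirectional fitting relative to DMSO.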

Test [5] is described as follows: ATG_M_32_CIS: Attagene CIS-FACTORIAL HepG2 Assay for M32 Transcription Factor (Internal Marker) (AID 2282949).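 Also: background control marker of the multiplexed CIS panel rather than a real target.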 The following applies: HepG2 Attagene cis-factorial M32 reporter, mRNA; actives raise or lower the signal. A digest of the protocol: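 HepG2 cells transiently transfected with multiplexed cis-regulated reporter units, dosed 24 h. Reporter mRNA quantified by RT-PCR, 6-FAM labelling, HpaI digestion and capillary electrophoresis; bidirectional fit vs DMSO.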

Test [6] concerns the target Hypoxia-inducible factor 1-alpha (Homo sapiens) (UniProt Q16665). Briefly: ATG_HIF1a_CIS: Attagene CIS-FACTORIAL HepG2 Assay for human Hypoxia Inducible Factor 1 (HIF1A) (AID 2282951). The following applies: HepG2 Attagene cis-factorial HIF1a reporter transcription; actives raise or lower the signal. The method, boiled down:
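Endogenous-TF cis reporter readout, human HepG2 cells, 24 h incubation; mRNA detected via RT-PCR and capillary electrophoresis fluorescence; DMSO-normalised bidirectional fitting.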

Test [7] deals with Hepatocyte nuclear factor 6 (Homo sapiens) (UniProt Q9UBC0). Briefly: ATG_HNF6_CIS: Attagene CIS-FACTORIAL HepG2 Assay for human Hepatocyte Nuclear Factor 6 (HNF6) (AID 2282952). The following applies: HepG2 Attagene cis-factorial HNF6 reporter transcription; actives raise or lower the signal. The method, boiled down:
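Multiplexed mRNA reporter assay in transfected HepG2; 24 h dosing; RT-PCR plus capillary electrophoresis fluorescence; DMSO-referenced bidirectional curve fitting.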

Test [8] has as its target Heat shock factor protein 1 (Homo sapiens) (UniProt Q00613). Briefly: ATG_HSE_CIS: Attagene CIS-FACTORIAL HepG2 Assay for human Heat Shock Transcription Factor 1 (HSE) (AID 2282953). The following applies: HepG2 HSE cis-reporter, Attagene RNA transcription; actives raise or lower the signal. The method, boiled down: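 HepG2 cells transiently transfected with multiple reporter transcription units under cis-regulatory promoter control, measuring endogenous transcription factor activity. After 24 h chemical exposure, reporter mRNA quantified by RT-PCR, fluorescent labelling, HpaI digestion and capillary electrophoresis; bidirectional fit versus DMSO.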

Test [9] in a line: ATG_MRE_CIS: Attagene CIS-FACTORIAL HepG2 Assay for human Metal Responsive Element (MRE) (AID 2282954). The note with it: HepG2 MRE cis-reporter transcription, Attagene multiplex; actives raise or lower the signal. A digest of the protocol:
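Step one: transfect HepG2 with cis-regulated reporter units. Step two: dose 24 h. Step three: isolate RNA, RT-PCR, 6-FAM label, HpaI digest, capillary electrophoresis. Fit bidirectionally to DMSO.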

For test [10], the target named is Paired box protein Pax-6 (Homo sapiens) (UniProt P26367). The test can be described thus: ATG_Pax6_CIS: Attagene CIS-FACTORIAL HepG2 Assay for human Paired Box 6 (PAX6) (AID 2282956). The following applies: HepG2 CIS-FACTORIAL PAX6 reporter transcription, RNA readout; actives raise or lower the signal. A digest of the protocol:
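HepG2 cells transiently transfected with cis-promoter-driven multiplexed reporter units sensing endogenous transcription factor activity; 24 h chemical exposure. Reporter mRNA quantified by RT-PCR, 6-FAM labelling, HpaI digestion and capillary electrophoresis; bidirectional fit versus DMSO baseline.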

Test [11] can be described thus: ATG_PXRE_CIS: Attagene CIS-FACTORIAL HepG2 Assay for human Pregnane X Receptor Element (PXRE) (AID 2282957). The note with it: HepG2 Attagene CIS-FACTORIAL PXRE reporter, mRNA; actives raise or lower the signal. A digest of the protocol: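 Cells: HepG2, transiently transfected reporter units under cis promoter control. Exposure: 24 h. Detection: reporter mRNA via RT-PCR/CE fluorescence; bidirectional fitting, DMSO-referenced.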

The nature of test [12]: ATG_PPRE_CIS: Attagene CIS-FACTORIAL HepG2 Assay for human Peroxisome Proliferator-activated Response Element (PPRE) (AID 2282958). The note with it: HepG2 PPRE cis-element reporter, Attagene transcription factor profiling; actives raise or lower the signal. A digest of the protocol: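 After human HepG2 hepatoma cells were transiently transfected with cis-promoter reporter constructs, they were exposed to test chemicals for 24 hours. Reporter RNA was then reverse-transcribed, PCR-amplified, FAM-labeled, HpaI-digested and quantified by capillary electrophoresis.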

Test [13] is described as follows: ATG_RORE_CIS: Attagene CIS-FACTORIAL HepG2 Assay for human RAR-related Orphan Receptor Element (RORE) (AID 2282959). The note with it: HepG2 Attagene cis-factorial RORE reporter, mRNA; actives raise or lower the signal. The method, boiled down:
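Measured here: transcript induction of a cis-regulated reporter in HepG2 cells transiently transfected via FuGene 6. After 24 h, RNA was processed by RT-PCR and fluorescent capillary electrophoresis; DMSO defined baseline activity.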

Test [14] can be described thus: ATG_Sox_CIS: Attagene CIS-FACTORIAL HepG2 Assay for human SRY-box transcription factor (SOX) (AID 2282960). The following applies: HepG2 Attagene cis-factorial SOX reporter, mRNA; actives raise or lower the signal. A digest of the protocol:
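Using transiently transfected HepG2 cells, reporter transcription driven by cis elements was assessed 24 h after dosing. Signal was fluorescence of capillary-separated RT-PCR products, with DMSO defining baseline activity.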

Test [15] deals with Transcription factor Sp1 (Homo sapiens) (UniProt P08047). Briefly: ATG_Sp1_CIS: Attagene CIS-FACTORIAL HepG2 Assay for human Specificity Protein 1 (Sp1) (AID 2282961). The note with it: HepG2 Sp1 cis-reporter transcription, actives raise or lower the signal. The method, boiled down:
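After transient transfection of HepG2 cells with cis-promoter reporter units and 24 h chemical treatment, reporter transcripts were quantified by RT-PCR and capillary electrophoresis fluorescence. Gain- and loss-of-signal fitted against DMSO.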

The nature of test [16]: ATG_SREBP_CIS: Attagene CIS-FACTORIAL HepG2 Assay for human Sterol Regulatory Element Binding (SREBP) (AID 2282962). The note with it: HepG2 Attagene cis-factorial SREBP reporter, mRNA; actives raise or lower the signal. A digest of the protocol:
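HepG2 cells transiently transfected with multiplexed cis-promoter reporter units sensing endogenous transcription factors; reporter mRNA measured 24 h after dosing by RT-PCR, 6-FAM labeling, HpaI digestion and capillary electrophoresis. Bidirectional fit versus DMSO.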

Test [17] deals with Signal transducer and activator of transcription 3 (Homo sapiens) (UniProt P40763). Briefly: ATG_STAT3_CIS: Attagene CIS-FACTORIAL HepG2 Assay for human Signal Transducer and Activator of Transcription 3 (STAT3) (AID 2282963). The note with it: HepG2, Attagene cis-factorial STAT3 reporter transcription; actives raise or lower the signal. The method, boiled down: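 Transcript-level reporter assay. HepG2 transient MRTU transfection, 24 h exposure, fluorescence detection after RT-PCR and CE; DMSO baseline.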

A short description of test [18]: ATG_TA_CIS: Attagene CIS-FACTORIAL HepG2 Assay for human TA Basal Promoter (AID 2282964). The note with it: HepG2 Attagene CIS-factorial TA basal promoter reporter; actives raise or lower the signal. The method, boiled down: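 HepG2 cells transiently transfected with multiplexed cis-promoter reporter units, dosed 24 h. Reporter mRNA measured by RT-PCR, 6-FAM labelling, HpaI digestion and capillary electrophoresis; bidirectional fit versus DMSO baseline, serving as background control.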

A short description of test [19]: ATG_M_06_CIS: Attagene CIS-FACTORIAL HepG2 Assay for M06 Transcription Factor (Internal Marker) (AID 2282950). The note with it: HepG2 Attagene CIS-FACTORIAL M06 internal marker reporter; actives raise or lower the signal. The method, boiled down:
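HepG2 cells transiently transfected with cis-regulated multiple reporter transcription units were exposed to chemical for 24 h; reporter mRNA was quantified by RT-PCR, 6-FAM primer labelling, HpaI digestion and capillary electrophoresis, fitted bidirectionally against DMSO.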

Molecules are shown by their SMILES. The source holds several records for some structures; these can differ, active in one and inactive in another. Activity calls are given as the source filed them. The calls were made as follows: active = hit-call score of the fitted dose curve at least 0.9, where 1 is the maximum; inactive = score below 0.9.

Chain of Signal transducer and activator of transcription 3 (Homo sapiens) (P40763 whole entry, looked up): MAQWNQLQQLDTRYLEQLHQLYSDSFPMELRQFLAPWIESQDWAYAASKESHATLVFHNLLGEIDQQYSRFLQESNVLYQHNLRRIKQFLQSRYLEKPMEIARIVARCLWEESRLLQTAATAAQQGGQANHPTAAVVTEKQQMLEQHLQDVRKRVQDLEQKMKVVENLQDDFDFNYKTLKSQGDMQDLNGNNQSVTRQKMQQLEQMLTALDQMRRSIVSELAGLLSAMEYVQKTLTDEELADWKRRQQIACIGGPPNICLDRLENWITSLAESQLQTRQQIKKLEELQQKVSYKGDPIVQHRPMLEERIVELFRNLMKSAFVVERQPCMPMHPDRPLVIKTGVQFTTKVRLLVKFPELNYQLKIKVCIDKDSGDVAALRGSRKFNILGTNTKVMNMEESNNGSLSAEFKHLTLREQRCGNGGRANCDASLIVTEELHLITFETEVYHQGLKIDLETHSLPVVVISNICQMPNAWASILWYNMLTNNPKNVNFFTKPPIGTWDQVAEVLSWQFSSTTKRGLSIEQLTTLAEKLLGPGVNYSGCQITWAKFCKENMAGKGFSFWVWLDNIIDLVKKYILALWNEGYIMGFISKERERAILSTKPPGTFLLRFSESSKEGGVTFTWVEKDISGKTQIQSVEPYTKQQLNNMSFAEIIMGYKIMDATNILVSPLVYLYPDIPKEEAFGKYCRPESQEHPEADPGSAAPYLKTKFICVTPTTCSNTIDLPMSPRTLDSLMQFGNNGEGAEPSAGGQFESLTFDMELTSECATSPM
Chain of Paired box protein Pax-6 (Homo sapiens) (P26367 whole entry, looked up): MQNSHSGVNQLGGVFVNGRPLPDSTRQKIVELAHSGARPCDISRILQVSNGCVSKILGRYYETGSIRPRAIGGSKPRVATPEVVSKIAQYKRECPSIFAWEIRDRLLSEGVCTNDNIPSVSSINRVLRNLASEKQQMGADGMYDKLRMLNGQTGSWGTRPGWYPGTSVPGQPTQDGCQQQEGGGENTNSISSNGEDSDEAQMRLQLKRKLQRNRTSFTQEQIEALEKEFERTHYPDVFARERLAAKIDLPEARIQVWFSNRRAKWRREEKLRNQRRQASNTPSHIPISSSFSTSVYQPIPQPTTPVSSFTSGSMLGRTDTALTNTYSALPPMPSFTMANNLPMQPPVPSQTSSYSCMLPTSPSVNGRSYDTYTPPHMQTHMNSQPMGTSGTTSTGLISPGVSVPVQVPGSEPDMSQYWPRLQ
Chain of Heat shock factor protein 1 (Homo sapiens) (Q00613 whole entry, looked up): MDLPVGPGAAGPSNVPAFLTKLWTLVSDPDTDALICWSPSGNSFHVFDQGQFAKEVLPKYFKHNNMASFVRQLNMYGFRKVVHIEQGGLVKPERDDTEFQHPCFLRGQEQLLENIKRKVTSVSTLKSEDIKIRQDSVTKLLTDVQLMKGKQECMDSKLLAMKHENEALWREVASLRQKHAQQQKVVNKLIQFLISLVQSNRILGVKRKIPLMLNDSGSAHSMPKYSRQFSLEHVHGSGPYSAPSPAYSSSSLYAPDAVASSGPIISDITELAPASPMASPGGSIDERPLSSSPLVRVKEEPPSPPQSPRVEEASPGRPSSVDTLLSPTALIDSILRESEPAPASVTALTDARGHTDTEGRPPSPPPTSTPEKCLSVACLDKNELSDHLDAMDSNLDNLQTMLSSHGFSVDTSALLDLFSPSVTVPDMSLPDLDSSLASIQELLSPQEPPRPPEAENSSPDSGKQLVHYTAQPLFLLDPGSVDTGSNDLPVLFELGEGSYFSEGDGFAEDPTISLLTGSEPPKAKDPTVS
Chain of Hypoxia-inducible factor 1-alpha (Homo sapiens) (Q16665 whole entry, looked up): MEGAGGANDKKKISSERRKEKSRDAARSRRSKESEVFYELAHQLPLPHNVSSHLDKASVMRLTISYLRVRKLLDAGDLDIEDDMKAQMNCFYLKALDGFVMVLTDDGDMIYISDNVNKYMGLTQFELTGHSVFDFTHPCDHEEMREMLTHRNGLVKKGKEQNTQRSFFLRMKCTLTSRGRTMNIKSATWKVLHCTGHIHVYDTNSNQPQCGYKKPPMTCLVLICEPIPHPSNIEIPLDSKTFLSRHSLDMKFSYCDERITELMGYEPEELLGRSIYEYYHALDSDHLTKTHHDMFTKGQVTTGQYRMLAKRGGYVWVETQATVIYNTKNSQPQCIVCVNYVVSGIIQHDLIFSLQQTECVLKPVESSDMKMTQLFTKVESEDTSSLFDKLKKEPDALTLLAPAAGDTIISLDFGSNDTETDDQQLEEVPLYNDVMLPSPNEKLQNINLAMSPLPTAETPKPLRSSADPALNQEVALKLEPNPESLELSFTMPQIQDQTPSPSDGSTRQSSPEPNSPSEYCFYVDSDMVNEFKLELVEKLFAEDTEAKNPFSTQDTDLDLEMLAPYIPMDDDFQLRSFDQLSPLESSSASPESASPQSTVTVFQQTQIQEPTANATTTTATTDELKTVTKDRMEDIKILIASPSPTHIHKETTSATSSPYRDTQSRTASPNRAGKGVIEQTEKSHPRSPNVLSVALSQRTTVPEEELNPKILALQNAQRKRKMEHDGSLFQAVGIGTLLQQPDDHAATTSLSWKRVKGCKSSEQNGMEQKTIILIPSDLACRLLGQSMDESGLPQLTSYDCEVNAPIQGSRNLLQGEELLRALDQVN
Chain of Bile acid receptor (Homo sapiens) (Q96RI1 whole entry, looked up): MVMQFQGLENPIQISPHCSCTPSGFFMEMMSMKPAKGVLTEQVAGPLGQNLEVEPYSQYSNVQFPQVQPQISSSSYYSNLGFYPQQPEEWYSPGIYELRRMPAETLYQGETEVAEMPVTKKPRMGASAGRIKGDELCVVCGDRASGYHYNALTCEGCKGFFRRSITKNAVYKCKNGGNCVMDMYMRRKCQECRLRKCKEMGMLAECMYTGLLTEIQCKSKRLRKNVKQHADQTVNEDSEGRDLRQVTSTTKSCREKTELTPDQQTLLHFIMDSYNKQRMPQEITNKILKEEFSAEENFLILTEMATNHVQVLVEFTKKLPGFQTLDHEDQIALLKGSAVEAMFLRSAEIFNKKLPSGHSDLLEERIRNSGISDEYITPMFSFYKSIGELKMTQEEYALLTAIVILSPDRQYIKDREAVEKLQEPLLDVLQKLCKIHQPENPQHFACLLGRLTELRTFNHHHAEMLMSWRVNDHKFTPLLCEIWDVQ
Chain of Transcription factor Sp1 (Homo sapiens) (P08047 whole entry, looked up): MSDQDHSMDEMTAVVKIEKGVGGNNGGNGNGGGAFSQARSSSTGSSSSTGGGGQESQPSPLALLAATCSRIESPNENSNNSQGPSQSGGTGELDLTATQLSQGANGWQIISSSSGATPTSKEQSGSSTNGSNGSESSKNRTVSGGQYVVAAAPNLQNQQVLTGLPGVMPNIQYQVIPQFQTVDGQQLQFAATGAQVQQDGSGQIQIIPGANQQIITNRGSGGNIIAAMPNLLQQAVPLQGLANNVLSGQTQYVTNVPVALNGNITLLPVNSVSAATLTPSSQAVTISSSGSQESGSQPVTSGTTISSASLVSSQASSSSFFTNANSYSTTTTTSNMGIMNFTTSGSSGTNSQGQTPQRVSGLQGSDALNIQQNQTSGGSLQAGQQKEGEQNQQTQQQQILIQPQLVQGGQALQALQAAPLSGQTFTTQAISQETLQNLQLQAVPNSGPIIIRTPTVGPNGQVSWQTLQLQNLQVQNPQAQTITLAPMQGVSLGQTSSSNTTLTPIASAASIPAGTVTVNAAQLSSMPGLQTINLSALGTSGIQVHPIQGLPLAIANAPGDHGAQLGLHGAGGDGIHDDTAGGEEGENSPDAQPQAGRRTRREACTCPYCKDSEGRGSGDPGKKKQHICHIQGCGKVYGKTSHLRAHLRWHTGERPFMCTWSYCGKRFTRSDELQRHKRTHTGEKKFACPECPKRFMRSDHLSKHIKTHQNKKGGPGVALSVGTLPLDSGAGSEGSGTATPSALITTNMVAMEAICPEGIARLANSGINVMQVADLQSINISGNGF
Chain of Hepatocyte nuclear factor 6 (Homo sapiens) (Q9UBC0 whole entry, looked up): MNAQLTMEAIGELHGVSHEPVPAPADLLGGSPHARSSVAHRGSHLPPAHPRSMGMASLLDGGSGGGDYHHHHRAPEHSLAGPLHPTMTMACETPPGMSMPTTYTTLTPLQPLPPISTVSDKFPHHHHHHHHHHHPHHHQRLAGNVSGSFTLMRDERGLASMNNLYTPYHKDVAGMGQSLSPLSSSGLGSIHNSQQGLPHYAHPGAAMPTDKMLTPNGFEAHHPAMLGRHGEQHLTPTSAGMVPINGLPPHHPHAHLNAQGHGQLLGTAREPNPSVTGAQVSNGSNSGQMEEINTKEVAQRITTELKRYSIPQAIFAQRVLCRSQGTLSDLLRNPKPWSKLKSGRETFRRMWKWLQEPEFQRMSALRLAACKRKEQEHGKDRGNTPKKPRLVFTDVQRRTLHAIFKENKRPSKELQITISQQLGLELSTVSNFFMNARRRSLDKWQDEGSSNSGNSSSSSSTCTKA

On to `NC(=O)N(O)[C@@H]1C=C[C@H](Oc2cccc(Oc3ccc(F)cc3)c2)C1`, for which the call in test [1], in [2], in [3], in [4], in test [5] and in [6] was inactive. For the same compound, the compound was called inactive in test [7], in [12], in test [14], in [15], in test [17] and in test [18]. In addition, the AC50 (in general, the concentration at which the activity in the assay is half-maximal) in test [8] is 52.8 µM (active); in [9], 33 µM (active); in test [10], 33 µM (active); in test [11], 12.9 µM (active); in test [13] it was 18.2 µM (active); in test [16], 18.3 µM (active).
For the compound `C[C@@H]1C[C@H]2[C@@H]3CCC4=CC(=O)C=C[C@]4(C)[C@@]3(F)[C@@H](O)C[C@]2(C)[C@@]1(O)C(=O)COP(=O)(O)O`, the compound was called inactive in [1], in test [4], in [5], in test [19], in [6] and in [7]. Also, the call in test [8], in [9], in test [10], in test [11], in [12] and in test [13] was inactive. For the same compound, the compound was called inactive in [14], in test [15], in [16], in test [17] and in test [18]. For the same compound, the AC50 was 77.6 nM (active) [middle of 4 runs] in [3] and 25.9 µM (active) in test [11].
Regarding `CC(=O)CC(C)(C)O`, the compound was called inactive in test [1], in [2], in test [3], in test [4], in test [5] and in [6]. In addition, the call in test [7], in [8], in test [9], in test [10], in [11] and in test [12] was inactive. Also, the outcome in [13], in [14], in [15], in test [16], in test [17] and in [18] was inactive. The AC50 in [11] was 25 µM (active).

For the origin of these results see PubChem BioAssay (EPA / NIEHS).
